According to the supplement of paper PMC3334620:
In all, about 33,000 sequences were measured (“E-score (-0.5 to 0.5)”: median about -0.053, highest 2% from about 0.37 on). The list comes from a sample in which the highest values are over-represented; it also holds similar and randomly drawn sequences.

These sequences were tested against Hap1 (UniProt P0CE41) (assay: PBM E-score (8-mer binding enrichment) (E-score (-0.5 to 0.5)); higher = stronger / more preferred TF binding). Conditions: protein concentration: 200 nM; construct: GST-DNA-binding domain.
Chain of UniProt P0CE41 (P0CE41 whole entry, the tested form may be a part): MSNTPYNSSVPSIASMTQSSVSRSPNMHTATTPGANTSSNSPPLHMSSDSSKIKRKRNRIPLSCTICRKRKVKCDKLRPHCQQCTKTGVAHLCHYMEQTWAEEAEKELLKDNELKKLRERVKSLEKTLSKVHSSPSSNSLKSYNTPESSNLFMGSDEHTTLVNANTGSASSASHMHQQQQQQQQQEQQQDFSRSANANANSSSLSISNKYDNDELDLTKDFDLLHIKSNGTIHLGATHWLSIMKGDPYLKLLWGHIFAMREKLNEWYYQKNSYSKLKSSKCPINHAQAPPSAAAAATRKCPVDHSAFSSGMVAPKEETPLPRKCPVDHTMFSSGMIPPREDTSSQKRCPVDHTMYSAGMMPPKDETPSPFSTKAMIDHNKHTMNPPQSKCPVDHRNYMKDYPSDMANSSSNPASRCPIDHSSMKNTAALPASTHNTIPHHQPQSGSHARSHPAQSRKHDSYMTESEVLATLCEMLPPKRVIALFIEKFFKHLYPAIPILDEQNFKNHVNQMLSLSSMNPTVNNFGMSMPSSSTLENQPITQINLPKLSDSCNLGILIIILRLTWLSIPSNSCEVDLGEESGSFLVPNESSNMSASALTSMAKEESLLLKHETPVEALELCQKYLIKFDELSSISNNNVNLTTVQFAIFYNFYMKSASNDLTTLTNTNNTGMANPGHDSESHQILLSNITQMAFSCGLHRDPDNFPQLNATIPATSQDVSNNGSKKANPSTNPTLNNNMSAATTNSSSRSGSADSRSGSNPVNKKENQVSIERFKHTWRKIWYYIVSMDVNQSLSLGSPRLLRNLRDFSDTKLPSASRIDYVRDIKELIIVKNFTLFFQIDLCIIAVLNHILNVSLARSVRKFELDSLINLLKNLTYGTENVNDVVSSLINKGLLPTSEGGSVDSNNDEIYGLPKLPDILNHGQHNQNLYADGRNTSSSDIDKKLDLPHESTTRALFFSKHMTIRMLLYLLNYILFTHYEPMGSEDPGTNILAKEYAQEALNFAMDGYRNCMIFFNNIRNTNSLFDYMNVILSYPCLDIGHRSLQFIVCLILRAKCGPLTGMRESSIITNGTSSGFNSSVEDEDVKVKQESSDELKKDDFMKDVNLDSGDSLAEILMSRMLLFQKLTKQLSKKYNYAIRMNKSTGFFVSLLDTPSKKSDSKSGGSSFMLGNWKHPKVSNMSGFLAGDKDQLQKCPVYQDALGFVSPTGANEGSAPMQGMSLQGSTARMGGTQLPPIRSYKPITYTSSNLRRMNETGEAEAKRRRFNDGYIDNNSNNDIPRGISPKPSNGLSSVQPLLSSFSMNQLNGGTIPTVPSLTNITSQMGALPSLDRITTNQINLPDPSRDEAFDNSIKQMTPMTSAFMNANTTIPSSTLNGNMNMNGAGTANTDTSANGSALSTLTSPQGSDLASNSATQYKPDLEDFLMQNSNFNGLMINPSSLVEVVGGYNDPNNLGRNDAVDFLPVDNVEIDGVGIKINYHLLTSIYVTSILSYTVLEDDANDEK
In short: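 Universal all-10-mer Agilent arrays, fresh or stripped once, were converted to double-stranded form by primer extension. GST-tagged yeast transcription factors from PURExpress in vitro transcription/translation, full-length or DNA-binding domain only, were applied at about 100-200 nM and detected with fluorescent anti-GST. After masliner normalisation, the Universal PBM Analysis Suite scored each ungapped eight-base word together with its reverse complement by E-score.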

Row | Sequence | PBM E-score
1 | AGGGATAC | -0.181
2 | CCCCGAAA | 0.348
3 | CGATATCA | 0.234
4 | CGCCTACC | -0.0452
5 | TAATCCGA | 0.346
6 | AACCCGAT | 0.375
7 | AAAATCCG | 0.437
8 | GAGGCACA | -0.112
9 | CCCGGGCC | 0.387
10 | AGTCCCTC | -0.175
11 | CGGATAAC | 0.359
12 | GCTCTGTA | -0.234
13 | CAGAAACC | -0.0171
14 | ACGATACC | 0.179
15 | TCTCCGCA | 0.299
16 | CCACCTTA | -0.00422
17 | AAGACCGA | 0.413
18 | TACCGCAA | 0.08
19 | GTCATGAC | -0.111
20 | ATACCCGG | 0.38
21 | ACACTAGA | -0.095
22 | CCGGGCGA | 0.376
23 | CAGAAGCC | -0.0458
24 | AATCGCGC | 0.135

Row | Sequence | PBM E-score
25 | ATCACCTG | -0.158
26 | CTGGAGGC | -0.096
27 | ACCACTTA | -0.00971
28 | GGGGACCC | -0.043
29 | ATTCGGAC | 0.382
30 | GATGGTGC | -0.29
31 | CGGACTTA | 0.488
32 | ACTACGCC | -0.098
33 | ACCGGTCG | 0.289
34 | ACCGAGCA | 0.359
35 | CACGGAAA | 0.295
36 | AAACGGGA | 0.217
37 | ACATCGGA | 0.265
38 | ATTCTCCA | -0.157
39 | AGGCGGAC | 0.288
40 | CCCTAGCC | -0.138
41 | AAACCCGA | 0.439
42 | GAGCGTGA | -0.183
43 | GTCGGCGA | 0.218
44 | CCCGAGAA | 0.351
45 | ATATCGTG | -0.0299
46 | CGGAGAAG | 0.378
47 | ATAACCAA | -0.182
48 | CGGACGGA | 0.397

Row | Sequence | PBM E-score
49 | TCCCGGGA | 0.392
50 | ACCGGGCT | 0.334
51 | ATCGGAAC | 0.318
52 | AATATCCC | 0.109
53 | CGGTCAAA | 0.269
54 | AAGCCGGC | 0.399
55 | ACGATACA | -0.216
56 | TCTCCAAA | -0.138
57 | CCACTGGG | -0.145
58 | TACCGACA | 0.209
59 | AACCGAGT | 0.157
60 | ATCGGCGC | 0.343
61 | ATGGGAGA | -0.315
62 | CGTGCACC | -0.0161
63 | GGCGAACC | 0.0857
64 | TAGAGCAA | -0.296
65 | TTCGTAAA | -0.199
66 | AATCTCCC | 0.00843
67 | CCGAGAGA | 0.309
68 | TCCTCCGA | 0.308
69 | TAGCCGGA | 0.407
70 | ACTGGTAG | -0.206
71 | AAATCGGT | 0.246
72 | GCCTGGAA | -0.233

Row | Sequence | PBM E-score
73 | ACCGATAA | 0.443
74 | CACCGAAC | 0.194
75 | AACCGGGG | 0.301
76 | AACCCCGA | 0.456
77 | CGACCACG | 0.0929
78 | AGTCCTAA | -0.207
79 | ATCCACGC | -0.239
80 | TACCTCCA | -0.176
81 | CCGGAAAC | 0.426
82 | GCCAACAC | 0.0365
83 | AGATATCG | 0.315
84 | TCTTTTCA | -0.162
85 | AAGTCCGT | 0.417
86 | ACCCGAAA | 0.31
87 | AGCTTGCC | -0.108
88 | GCGGAAAA | 0.286
89 | GCGGGCCC | 0.216
90 | TGGTTTAA | -0.161
91 | TCACTTAA | -0.167
92 | GCGATAAC | 0.322
93 | GGGACGAA | 0.0323
94 | CAGGTTTA | -0.0176
